Tests used:
Test in all cases: log2 ratio of Biotin-Ahx-Ub-VS probe labelling (fragment/DMSO); higher = less target engagement (more negative = stronger competition), active = hit call of the paper (q ≤ 0.05, log2 ratio ≤ -1)
Details in all cases: compound concentration: 200 uM; treatment time: 3 h
USP34 = USP34 (UniProt Q70CQ2)
How it was run: (§1)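 In triplicate, 495 µg of HEK293T lysate per sample was incubated with fragment at 200 µM or vehicle for 3 h. Biotin-Ahx-Ub-VS was then added to 0.5 µM final for 1 h, and labelled DUBs were captured with NeutrAvidin, digested with LysC and trypsin, and measured by diaPASEF LC-MS/MS. Data are average log2 fragment/vehicle ratios by unpaired t-test from global-median-normalised Spectronaut label-free quantities, restricted to proteins with ≥2 unique peptides.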

USP36 = target: T1, USP36 (UniProt Q9P275)
T1 sequence (whole entry): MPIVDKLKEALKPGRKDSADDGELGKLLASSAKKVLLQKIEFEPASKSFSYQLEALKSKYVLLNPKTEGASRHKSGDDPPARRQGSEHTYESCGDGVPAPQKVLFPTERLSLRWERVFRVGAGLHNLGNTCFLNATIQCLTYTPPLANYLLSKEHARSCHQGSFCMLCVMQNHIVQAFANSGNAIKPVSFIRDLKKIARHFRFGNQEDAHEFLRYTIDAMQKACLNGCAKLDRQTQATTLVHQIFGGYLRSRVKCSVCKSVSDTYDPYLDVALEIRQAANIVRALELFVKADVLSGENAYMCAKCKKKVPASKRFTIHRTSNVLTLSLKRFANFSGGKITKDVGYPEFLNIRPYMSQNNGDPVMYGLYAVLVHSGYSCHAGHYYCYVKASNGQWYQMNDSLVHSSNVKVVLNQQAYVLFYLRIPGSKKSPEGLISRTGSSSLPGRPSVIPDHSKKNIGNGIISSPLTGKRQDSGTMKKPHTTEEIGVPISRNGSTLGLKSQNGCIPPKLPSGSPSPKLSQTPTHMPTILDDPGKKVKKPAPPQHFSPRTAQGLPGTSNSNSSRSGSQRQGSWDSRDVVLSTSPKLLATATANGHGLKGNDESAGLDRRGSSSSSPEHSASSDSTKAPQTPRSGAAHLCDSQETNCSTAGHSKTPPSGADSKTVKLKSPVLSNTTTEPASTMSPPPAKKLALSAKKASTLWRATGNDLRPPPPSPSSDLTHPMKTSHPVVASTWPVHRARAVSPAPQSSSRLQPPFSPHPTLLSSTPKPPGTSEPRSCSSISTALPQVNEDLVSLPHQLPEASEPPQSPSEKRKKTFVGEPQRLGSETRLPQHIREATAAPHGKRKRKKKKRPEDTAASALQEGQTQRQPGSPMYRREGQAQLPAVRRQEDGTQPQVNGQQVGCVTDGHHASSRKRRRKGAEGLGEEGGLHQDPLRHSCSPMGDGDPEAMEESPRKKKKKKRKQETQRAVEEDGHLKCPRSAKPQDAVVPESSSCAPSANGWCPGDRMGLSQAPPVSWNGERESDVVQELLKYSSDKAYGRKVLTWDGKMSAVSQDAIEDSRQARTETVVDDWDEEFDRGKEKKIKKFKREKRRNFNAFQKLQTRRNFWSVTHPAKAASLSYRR
How it was run: as §1

USP38 = target: T2, USP38 (UniProt Q8NB14)
T2 sequence (whole entry): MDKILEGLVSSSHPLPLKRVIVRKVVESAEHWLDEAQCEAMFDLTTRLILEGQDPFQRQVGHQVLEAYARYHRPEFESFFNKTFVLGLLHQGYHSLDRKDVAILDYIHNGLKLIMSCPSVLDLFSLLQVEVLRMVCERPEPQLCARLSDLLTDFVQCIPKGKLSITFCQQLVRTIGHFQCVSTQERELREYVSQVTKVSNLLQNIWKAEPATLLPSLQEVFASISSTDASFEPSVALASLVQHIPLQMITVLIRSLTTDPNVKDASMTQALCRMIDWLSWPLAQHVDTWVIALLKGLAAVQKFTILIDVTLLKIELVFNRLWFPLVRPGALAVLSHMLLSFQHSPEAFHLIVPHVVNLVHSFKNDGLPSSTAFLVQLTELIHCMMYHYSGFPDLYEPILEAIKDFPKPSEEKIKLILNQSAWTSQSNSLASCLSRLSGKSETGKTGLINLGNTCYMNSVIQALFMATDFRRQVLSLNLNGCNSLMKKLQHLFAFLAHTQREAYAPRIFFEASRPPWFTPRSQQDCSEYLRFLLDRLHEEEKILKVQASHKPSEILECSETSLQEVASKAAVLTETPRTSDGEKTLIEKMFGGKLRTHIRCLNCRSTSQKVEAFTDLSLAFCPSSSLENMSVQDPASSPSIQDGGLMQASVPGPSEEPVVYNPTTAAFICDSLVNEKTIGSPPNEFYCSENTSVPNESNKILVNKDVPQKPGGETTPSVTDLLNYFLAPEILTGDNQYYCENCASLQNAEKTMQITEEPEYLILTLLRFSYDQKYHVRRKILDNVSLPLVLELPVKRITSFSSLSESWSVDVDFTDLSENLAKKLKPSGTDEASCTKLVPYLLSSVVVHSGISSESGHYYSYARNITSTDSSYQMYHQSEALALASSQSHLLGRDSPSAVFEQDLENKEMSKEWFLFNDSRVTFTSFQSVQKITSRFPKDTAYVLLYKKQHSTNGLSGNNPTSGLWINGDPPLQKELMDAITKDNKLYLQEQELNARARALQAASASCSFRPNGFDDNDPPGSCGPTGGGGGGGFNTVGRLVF
How it was run: as §1

USP39 = target: T3, USP39 (UniProt Q53GS9)
T3 sequence (whole entry): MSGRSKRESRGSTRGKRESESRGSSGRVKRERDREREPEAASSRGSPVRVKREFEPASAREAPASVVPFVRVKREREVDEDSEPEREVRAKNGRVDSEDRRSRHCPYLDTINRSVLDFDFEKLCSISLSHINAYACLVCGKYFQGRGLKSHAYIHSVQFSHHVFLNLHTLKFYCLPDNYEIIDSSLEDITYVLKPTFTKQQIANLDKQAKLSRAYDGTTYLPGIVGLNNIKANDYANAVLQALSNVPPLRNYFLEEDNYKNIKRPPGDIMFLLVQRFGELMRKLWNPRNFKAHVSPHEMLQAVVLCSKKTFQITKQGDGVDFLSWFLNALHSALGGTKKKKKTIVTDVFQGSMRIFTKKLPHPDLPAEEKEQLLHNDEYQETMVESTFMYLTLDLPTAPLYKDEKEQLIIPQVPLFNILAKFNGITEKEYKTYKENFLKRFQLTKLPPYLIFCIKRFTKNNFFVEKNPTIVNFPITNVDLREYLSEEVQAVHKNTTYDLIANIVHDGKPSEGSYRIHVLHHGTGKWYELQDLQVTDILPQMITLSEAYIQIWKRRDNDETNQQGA
How it was run: as §1

USP4 = target: T4, USP4 (UniProt Q13107)
T4 sequence (whole entry): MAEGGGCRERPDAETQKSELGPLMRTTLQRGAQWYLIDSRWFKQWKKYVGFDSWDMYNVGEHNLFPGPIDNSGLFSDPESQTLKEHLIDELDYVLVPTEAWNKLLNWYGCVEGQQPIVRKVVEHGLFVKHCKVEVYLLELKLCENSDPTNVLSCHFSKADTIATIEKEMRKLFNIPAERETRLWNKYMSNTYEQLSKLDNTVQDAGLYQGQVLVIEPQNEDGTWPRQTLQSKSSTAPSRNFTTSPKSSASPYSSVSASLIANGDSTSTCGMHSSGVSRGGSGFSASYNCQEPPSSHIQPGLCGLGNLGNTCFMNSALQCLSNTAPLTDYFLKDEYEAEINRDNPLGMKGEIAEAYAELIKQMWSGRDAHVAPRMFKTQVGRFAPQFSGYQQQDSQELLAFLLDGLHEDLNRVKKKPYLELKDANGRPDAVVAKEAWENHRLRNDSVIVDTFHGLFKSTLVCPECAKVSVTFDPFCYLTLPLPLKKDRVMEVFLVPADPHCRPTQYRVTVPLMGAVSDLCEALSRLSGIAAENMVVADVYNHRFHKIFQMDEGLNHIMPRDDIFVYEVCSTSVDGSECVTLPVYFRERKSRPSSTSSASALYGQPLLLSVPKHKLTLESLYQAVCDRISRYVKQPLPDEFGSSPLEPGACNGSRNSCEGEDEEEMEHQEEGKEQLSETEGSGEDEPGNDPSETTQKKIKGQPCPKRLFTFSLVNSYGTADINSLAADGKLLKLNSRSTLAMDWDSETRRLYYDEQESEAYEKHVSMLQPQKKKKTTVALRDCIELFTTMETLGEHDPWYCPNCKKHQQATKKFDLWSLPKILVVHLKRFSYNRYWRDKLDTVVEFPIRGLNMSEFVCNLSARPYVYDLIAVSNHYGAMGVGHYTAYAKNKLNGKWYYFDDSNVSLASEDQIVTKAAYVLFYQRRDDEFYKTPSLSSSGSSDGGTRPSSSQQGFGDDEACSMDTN
How it was run: as §1

Measured: log2 ratio of Biotin-Ahx-Ub-VS probe labelling

Chain of USP34 (Q70CQ2 whole entry, the tested form may be a part): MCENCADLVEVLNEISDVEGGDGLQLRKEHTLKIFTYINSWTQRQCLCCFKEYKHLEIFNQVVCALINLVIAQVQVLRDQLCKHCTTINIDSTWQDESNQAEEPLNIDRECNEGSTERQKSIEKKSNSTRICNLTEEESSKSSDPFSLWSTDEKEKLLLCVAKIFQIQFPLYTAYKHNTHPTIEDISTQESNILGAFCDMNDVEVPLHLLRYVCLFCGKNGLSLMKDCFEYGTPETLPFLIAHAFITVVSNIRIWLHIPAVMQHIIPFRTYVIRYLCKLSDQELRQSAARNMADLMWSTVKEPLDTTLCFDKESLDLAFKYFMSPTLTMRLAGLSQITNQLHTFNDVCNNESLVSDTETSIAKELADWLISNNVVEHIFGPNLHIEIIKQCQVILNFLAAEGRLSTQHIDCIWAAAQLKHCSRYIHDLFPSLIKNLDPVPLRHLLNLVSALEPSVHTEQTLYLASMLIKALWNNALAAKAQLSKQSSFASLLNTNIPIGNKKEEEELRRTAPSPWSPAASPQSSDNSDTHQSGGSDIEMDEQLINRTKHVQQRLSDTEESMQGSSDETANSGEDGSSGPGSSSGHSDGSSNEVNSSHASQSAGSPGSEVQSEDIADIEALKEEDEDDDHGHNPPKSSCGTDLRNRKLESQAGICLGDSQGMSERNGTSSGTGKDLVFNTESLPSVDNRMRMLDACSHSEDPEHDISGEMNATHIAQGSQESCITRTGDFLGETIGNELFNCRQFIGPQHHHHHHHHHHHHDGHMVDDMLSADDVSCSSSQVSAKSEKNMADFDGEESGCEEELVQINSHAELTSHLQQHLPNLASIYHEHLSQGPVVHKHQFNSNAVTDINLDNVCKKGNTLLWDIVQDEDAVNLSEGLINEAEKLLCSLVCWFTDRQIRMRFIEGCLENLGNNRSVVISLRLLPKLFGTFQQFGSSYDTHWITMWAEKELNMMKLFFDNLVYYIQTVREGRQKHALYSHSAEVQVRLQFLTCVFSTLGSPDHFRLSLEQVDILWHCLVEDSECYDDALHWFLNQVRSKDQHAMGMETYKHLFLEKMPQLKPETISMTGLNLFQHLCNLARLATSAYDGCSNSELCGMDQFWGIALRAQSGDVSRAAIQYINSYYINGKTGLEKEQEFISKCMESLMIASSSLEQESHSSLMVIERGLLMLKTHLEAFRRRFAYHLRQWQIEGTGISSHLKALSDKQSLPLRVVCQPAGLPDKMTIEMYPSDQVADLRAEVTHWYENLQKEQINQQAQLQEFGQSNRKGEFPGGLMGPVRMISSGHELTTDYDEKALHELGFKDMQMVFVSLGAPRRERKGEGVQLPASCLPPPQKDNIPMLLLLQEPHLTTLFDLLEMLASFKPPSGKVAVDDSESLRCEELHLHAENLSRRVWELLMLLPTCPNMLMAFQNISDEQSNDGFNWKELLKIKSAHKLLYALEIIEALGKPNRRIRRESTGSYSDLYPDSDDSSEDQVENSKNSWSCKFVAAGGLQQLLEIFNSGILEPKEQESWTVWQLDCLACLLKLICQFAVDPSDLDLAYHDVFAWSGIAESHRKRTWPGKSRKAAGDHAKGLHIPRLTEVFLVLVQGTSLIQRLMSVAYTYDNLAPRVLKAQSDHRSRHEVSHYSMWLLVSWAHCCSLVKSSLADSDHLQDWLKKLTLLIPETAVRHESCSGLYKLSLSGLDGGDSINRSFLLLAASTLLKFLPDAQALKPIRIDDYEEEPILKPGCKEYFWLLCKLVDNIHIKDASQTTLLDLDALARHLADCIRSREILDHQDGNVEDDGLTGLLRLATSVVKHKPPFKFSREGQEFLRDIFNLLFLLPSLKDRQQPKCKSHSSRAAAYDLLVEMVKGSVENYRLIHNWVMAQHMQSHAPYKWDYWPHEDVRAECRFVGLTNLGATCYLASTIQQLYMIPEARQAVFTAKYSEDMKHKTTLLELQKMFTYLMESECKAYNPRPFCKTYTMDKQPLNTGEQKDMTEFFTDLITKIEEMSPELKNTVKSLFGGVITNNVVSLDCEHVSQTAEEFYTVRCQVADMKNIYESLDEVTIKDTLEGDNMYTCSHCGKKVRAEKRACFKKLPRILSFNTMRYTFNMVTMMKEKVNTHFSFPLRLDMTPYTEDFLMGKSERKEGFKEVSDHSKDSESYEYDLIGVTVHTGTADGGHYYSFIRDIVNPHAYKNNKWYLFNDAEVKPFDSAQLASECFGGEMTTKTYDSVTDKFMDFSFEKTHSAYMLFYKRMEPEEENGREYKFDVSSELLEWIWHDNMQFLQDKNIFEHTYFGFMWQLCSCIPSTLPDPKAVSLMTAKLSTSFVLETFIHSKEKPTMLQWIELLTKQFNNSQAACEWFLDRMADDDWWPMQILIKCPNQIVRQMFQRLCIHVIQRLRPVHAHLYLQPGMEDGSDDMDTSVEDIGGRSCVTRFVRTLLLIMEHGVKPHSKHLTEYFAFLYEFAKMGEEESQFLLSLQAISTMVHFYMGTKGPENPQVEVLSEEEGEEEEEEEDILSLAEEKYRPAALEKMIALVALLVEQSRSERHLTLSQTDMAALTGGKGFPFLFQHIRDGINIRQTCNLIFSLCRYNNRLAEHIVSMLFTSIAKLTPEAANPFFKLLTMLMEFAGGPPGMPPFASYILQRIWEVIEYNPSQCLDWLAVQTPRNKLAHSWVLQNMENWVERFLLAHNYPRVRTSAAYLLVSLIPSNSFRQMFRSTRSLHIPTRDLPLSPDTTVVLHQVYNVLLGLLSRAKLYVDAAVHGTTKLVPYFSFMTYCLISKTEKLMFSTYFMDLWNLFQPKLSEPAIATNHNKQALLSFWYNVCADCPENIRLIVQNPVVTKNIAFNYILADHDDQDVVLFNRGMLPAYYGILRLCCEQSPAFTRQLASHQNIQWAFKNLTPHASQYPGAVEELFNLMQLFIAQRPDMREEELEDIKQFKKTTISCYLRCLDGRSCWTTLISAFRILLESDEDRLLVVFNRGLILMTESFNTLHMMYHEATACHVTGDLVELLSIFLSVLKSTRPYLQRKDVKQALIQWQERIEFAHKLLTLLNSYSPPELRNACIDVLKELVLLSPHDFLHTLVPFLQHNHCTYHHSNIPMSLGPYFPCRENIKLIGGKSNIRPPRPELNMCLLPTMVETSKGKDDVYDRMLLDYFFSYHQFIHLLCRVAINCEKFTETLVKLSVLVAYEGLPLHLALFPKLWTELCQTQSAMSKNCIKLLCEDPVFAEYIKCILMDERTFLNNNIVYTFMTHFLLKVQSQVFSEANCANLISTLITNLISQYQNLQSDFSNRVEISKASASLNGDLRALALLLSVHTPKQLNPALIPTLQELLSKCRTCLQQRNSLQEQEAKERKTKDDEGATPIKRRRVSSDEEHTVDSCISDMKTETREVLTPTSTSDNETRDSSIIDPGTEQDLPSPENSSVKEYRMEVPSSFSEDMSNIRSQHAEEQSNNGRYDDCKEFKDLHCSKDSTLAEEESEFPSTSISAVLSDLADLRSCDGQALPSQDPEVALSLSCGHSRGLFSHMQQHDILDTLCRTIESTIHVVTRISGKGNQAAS

Cl.Cn1nccc1C(NC(=O)CCl)c1ccccc1 (stereo not given)
inactive: USP34 -0.0966 | USP36 0.193 | USP38 -0.0261 | USP39 0.0185 | USP4 -0.116
